Assay results from the antibiotic and cytotoxicity screens of Wong et al. (2023).
Among all 39,000 compounds or so, about 3,300 (8.5%) were called active. Only a selection was taken, and actives are over-represented in it overall.

System: HepG2
Assay: cytotoxicity call (relative viability < 0.9)
Conditions: 10 µM

Q: How did the cytotoxicity call turn out when COc1ccc(CN(C)C[C@@H]2Oc3c(NC(=O)Nc4cccc5ccccc45)cccc3C(=O)N([C@@H](C)CO)C[C@@H]2C)cc1 was run?
A: inactive

Q: C[C@H](CO)N1C[C@H](C)[C@@H](CN(C)S(=O)(=O)c2cn(C)cn2)Oc2cc(Br)ccc2S1(=O)=O was tested. Which cytotoxicity call did it give?
A: inactive

Q: For C[C@@H]1CN([C@@H](C)CO)S(=O)(=O)c2ccc(C#Cc3ccccc3F)cc2O[C@H]1CN(C)CC1CC1, which cytotoxicity call is on record?
A: inactive

Q: Which cytotoxicity call does the source give for C[C@H]1CCCCO[C@H](CN(C)C(=O)c2ccccc2)[C@@H](C)CN([C@@H](C)CO)C(=O)c2cc(NS(=O)(=O)c3ccc(Cl)cc3)ccc2O1 here?
A: inactive

Q: O=C(C[C@H]1C[C@@H]2c3cc(NC(=O)C4CCOCC4)ccc3O[C@@H]2[C@@H](CO)O1)NCCN1CCCCC1 was tested. Which cytotoxicity call did it give?
A: inactive

Q: For C[C@H](CO)N1C[C@H](C)[C@@H](CN(C)C(=O)c2ccc3c(c2)OCO3)Oc2cc(C#Cc3ccccc3F)ccc2S1(=O)=O, which cytotoxicity call is on record?
A: inactive

Q: Which cytotoxicity call does the source give for C[C@H](CO)N1C[C@H](C)[C@H](CN(C)S(=O)(=O)c2ccc3c(c2)OCCCO3)OCc2cn(nn2)CCCC1=O here?
A: inactive

Q: For N#C[C@H]1N[C@H](CO)[C@H]1c1ccccc1, which cytotoxicity call is on record?
A: inactive

Q: C[C@@H]1CN([C@H](C)CO)C(=O)Cc2cc(NC(=O)Cc3cn(C)c4ccccc34)ccc2O[C@@H]1CN(C)CC1CCCCC1 was tested. Which cytotoxicity call did it give?
A: inactive

Q: How did the cytotoxicity call turn out when O=C(CCCN1CCC(O)(c2ccc(Cl)cc2)CC1)c1ccc(F)cc1 was run?
A: active

Q: Which cytotoxicity call does the source give for COCC(=O)N1C[C@H](C)[C@@H](OC)CN(C)C(=O)c2cc(NC(=O)Nc3ccccc3)ccc2OC[C@@H]1C here?
A: inactive

Q: For COc1ccc(NC(=O)Nc2ccc3c(c2)C(=O)N([C@H](C)CO)C[C@@H](C)[C@H](CN(C)C(=O)Nc2ccccc2)OCCCC[C@@H](C)O3)cc1, which cytotoxicity call is on record?
A: inactive

Q: With C[C@@H]1CN([C@H](C)CO)C(=O)c2cccc(NC(=O)c3cnccn3)c2O[C@@H]1CN(C)Cc1ccc(C(=O)O)cc1 as the compound, how does the cytotoxicity call read?
A: inactive

Q: COc1ccc(CNC(=O)C[C@@H]2C[C@@H]3c4cc(NC(=O)NC5CCCC5)ccc4O[C@@H]3[C@H](CO)O2)cc1 was tested. Which cytotoxicity call did it give?
A: inactive

Q: How did the cytotoxicity call turn out when CC(C)CC#Cc1cnc2c(c1)C(=O)N([C@@H](C)CO)C[C@H](C)[C@@H](CN(C)C(=O)CN1CCOCC1)O2 was run?
A: inactive

Q: For C[C@@H]1CN([C@@H](C)CO)C(=O)Cc2cc(NC(=O)NC3CCCCC3)ccc2O[C@H]1CN(C)Cc1ccc(C(F)(F)F)cc1, which cytotoxicity call is on record?
A: inactive

Q: For Cc1ccc(S(=O)(=O)N(C)C[C@@H]2Oc3ccc(NC(=O)CCN4CCOCC4)cc3CC(=O)N([C@H](C)CO)C[C@@H]2C)cc1, which cytotoxicity call is on record?
A: inactive

Q: C[C@@H]1CN([C@H](C)CO)C(=O)c2cc(NC(=O)Nc3ccccc3)ccc2O[C@@H]1CN(C)Cc1ccc(C(F)(F)F)cc1 was tested. Which cytotoxicity call did it give?
A: inactive

Q: For C[C@H]1CN([C@@H](C)CO)C(=O)c2cccc(NC(=O)Nc3ccc4c(c3)OCO4)c2O[C@@H]1CN(C)S(=O)(=O)c1cn(C)cn1, which cytotoxicity call is on record?
A: inactive

Q: With C[C@@H]1CN([C@H](C)CO)C(=O)c2cccc(NC(=O)C3CCCCC3)c2O[C@H]1CN(C)Cc1ccc(Cl)c(Cl)c1 as the compound, how does the cytotoxicity call read?
A: inactive

Q: For Cc1ccc(S(=O)(=O)Nc2ccc3c(c2)C(=O)N([C@@H](C)CO)C[C@H](C)[C@H](CN(C)Cc2ccncc2)OCCCC[C@H](C)O3)cc1, which cytotoxicity call is on record?
A: inactive

Q: C[C@@H]1CCCCO[C@H](CN(C)C(=O)Cc2ccccc2)[C@H](C)CN([C@H](C)CO)C(=O)c2cc(NC(=O)Nc3ccc(F)cc3)ccc2O1 was tested. Which cytotoxicity call did it give?
A: inactive

Q: How did the cytotoxicity call turn out when C[C@@H]1CN([C@@H](C)CO)C(=O)c2ccccc2-c2ccccc2CO[C@@H]1CN(C)Cc1ccc(-c2ccccc2)cc1 was run?
A: inactive

Q: With CC(C)(C)OC(=O)C[C@@H]1CC=CC[C@H](CC(=O)N[C@@H](CO)Cc2ccccc2)C(=O)N2CCC[C@@H]2COC1=O as the compound, how does the cytotoxicity call read?
A: inactive

Q: C[C@@H]1CN([C@@H](C)CO)C(=O)Cc2cc(NC(=O)CCCCCC(=O)Nc3ccccc3N)ccc2O[C@@H]1CN(C)C(=O)Nc1ccc(C(F)(F)F)cc1 was tested. Which cytotoxicity call did it give?
A: inactive

Q: For CC(=O)N1Cc2cc(C(=O)NCC(F)(F)F)nc(-c3cccc(-c4cc5ccccc5o4)c3)c2[C@H]1CCO, which cytotoxicity call is on record?
A: inactive

Q: For COc1ccc(S(=O)(=O)Nc2cccc3c2O[C@@H](CN(C)S(=O)(=O)c2cccs2)[C@H](C)CN([C@@H](C)CO)C3=O)cc1, which cytotoxicity call is on record?
A: inactive

Q: Which cytotoxicity call does the source give for Nc1cccc(-c2cccs2)c1 here?
A: inactive

Q: For COc1ccc(NC(=O)Nc2ccc3c(c2)CC(=O)N([C@H](C)CO)C[C@H](C)[C@@H](CN(C)Cc2ccc(C(F)(F)F)cc2)O3)cc1, which cytotoxicity call is on record?
A: inactive

Q: Which cytotoxicity call does the source give for CNC[C@@H](O)c1ccc(O)c(O)c1 here?
A: inactive

Q: For C[C@@H]1CN([C@@H](C)CO)S(=O)(=O)c2ccc(-c3cccnc3)cc2O[C@H]1CN(C)C(=O)c1cccc(F)c1, which cytotoxicity call is on record?
A: inactive

Q: Which cytotoxicity call does the source give for C[C@@H]1CCCCO[C@H](CN(C)C(=O)c2ccccc2)[C@@H](C)CN([C@H](C)CO)C(=O)c2cc(NC(=O)Cc3ccccc3)ccc2O1 here?
A: inactive

Q: For CC(C)NC(=O)Nc1ccc2c(c1)C(=O)N([C@H](C)CO)C[C@H](C)[C@@H](CN(C)Cc1ccc(C(F)(F)F)cc1)OCCCC[C@H](C)O2, which cytotoxicity call is on record?
A: inactive

Q: Which cytotoxicity call does the source give for Cc1ccc(S(N)(=O)=O)cc1 here?
A: inactive

Q: How did the cytotoxicity call turn out when C[C@@H]1CCCCO[C@H](CN(C)C(=O)Nc2cccc3ccccc23)[C@H](C)CN([C@H](C)CO)C(=O)c2cc(NS(=O)(=O)c3cn(C)cn3)ccc2O1 was run?
A: active

Q: How did the cytotoxicity call turn out when CC(C)NC(=O)N(C)C[C@H]1OCCCC[C@@H](C)Oc2ccc(NS(C)(=O)=O)cc2C(=O)N([C@@H](C)CO)C[C@H]1C was run?
A: inactive

Q: How did the cytotoxicity call turn out when CNCCCC12CCC(c3ccccc31)c1ccccc12.Cl was run?
A: active

Q: CS(=O)(=O)N1C[C@H]2CN(Cc3ccncc3)C(=O)[C@@H]2C1 was tested. Which cytotoxicity call did it give?
A: inactive

Q: C[C@@H]1CCCCO[C@H](CN(C)CC2CCCCC2)[C@H](C)CN([C@H](C)CO)C(=O)c2cc(NC(=O)Nc3ccccc3)ccc2O1 was tested. Which cytotoxicity call did it give?
A: active

Q: Which cytotoxicity call does the source give for C[C@H](CO)N1C[C@H](C)[C@H](CN(C)Cc2ccc(Cl)c(Cl)c2)Oc2ccc(NC(=O)Nc3ccc(F)cc3)cc2CC1=O here?
A: active

Q: Which cytotoxicity call does the source give for C[C@H]1COC(=O)[C@@H](Cc2ccc(F)cc2)CCC=CC[C@@H](CC(=O)N[C@H](CO)Cc2ccccc2)C(=O)N1 here?
A: inactive

Q: COc1ccc(NC(=O)Nc2ccc3c(c2)C(=O)N([C@H](C)CO)C[C@@H](C)[C@H](CN(C)S(=O)(=O)c2ccc(Cl)cc2)OCCCC[C@@H](C)O3)cc1 was tested. Which cytotoxicity call did it give?
A: active

Q: With C[C@@H]1CN([C@H](C)CO)C(=O)c2cc(NC(=O)c3ccccc3)ccc2O[C@@H](C)CCCCO[C@H]1CN(C)Cc1ccc(Cl)c(Cl)c1 as the compound, how does the cytotoxicity call read?
A: active

Q: Which cytotoxicity call does the source give for C[C@@H]1CCCCO[C@H](CN(C)Cc2ccc(C(F)(F)F)cc2)[C@@H](C)CN([C@@H](C)CO)C(=O)c2cc(N(C)C)ccc2O1 here?
A: inactive

Q: How did the cytotoxicity call turn out when CNC(=O)C[C@H]1CC[C@H]2[C@@H](COC[C@@H](O)CN2C(=O)c2ccccn2)O1 was run?
A: inactive

Q: Which cytotoxicity call does the source give for C[C@H]1CN([C@@H](C)CO)C(=O)c2cc(NC(=O)c3ccncc3)ccc2O[C@H]1CN(C)Cc1ccc(C(=O)O)cc1 here?
A: inactive

Q: O=C(/C=C/c1ccc(O)c(O)c1)O[C@@H]1C[C@](O)(C(=O)O)C[C@@H](O)[C@H]1O was tested. Which cytotoxicity call did it give?
A: inactive

Q: For O=c1[nH]c(=O)n(C2CC(O)C(CO)O2)cc1C(F)(F)F (centres undefined), which cytotoxicity call is on record?
A: inactive

Q: With CCCc1nc(C)c2c(=O)[nH]c(-c3cc(S(=O)(=O)N4CCN(CC)CC4)ccc3OCC)nn12.Cl as the compound, how does the cytotoxicity call read?
A: inactive

Q: Which cytotoxicity call does the source give for C[C@@H]1CN([C@@H](C)CO)C(=O)c2cc(NS(=O)(=O)c3ccc(F)cc3)ccc2O[C@@H]1CN(C)Cc1ccc(Oc2ccccc2)cc1 here?
A: active

Q: For COC1=CC(=O)C(O)=CC1=CC=Cc1ccccc1, which cytotoxicity call is on record?
A: active

Q: Which cytotoxicity call does the source give for C[C@H](CO)N1C[C@H](C)[C@@H](CN(C)Cc2ccccc2)Oc2cc(C#CC(C)(C)O)ccc2S1(=O)=O here?
A: inactive

Q: How did the cytotoxicity call turn out when NC1CCN(Cc2ccccc2)CC1 was run?
A: inactive

Q: How did the cytotoxicity call turn out when Cc1ccc(S(=O)(=O)N(C)C[C@H]2Oc3ccc(NS(=O)(=O)c4cccs4)cc3C(=O)N([C@H](C)CO)C[C@H]2C)cc1 was run?
A: inactive

Q: How did the cytotoxicity call turn out when C[C@@H]1CCCCO[C@@H](CN(C)Cc2ccccc2)[C@H](C)CN([C@H](C)CO)C(=O)c2cc(NC(=O)NC3CCCCC3)ccc2O1 was run?
A: inactive

Q: C[C@@H]1CN([C@@H](C)CO)C(=O)Cc2cc(NC(=O)Nc3ccc(C(F)(F)F)cc3)ccc2O[C@H]1CN(C)C(=O)Nc1cccc2ccccc12 was tested. Which cytotoxicity call did it give?
A: inactive

Q: Cc1ccccc1-c1ccc2c(c1)O[C@H](CN(C)C(=O)Nc1ccc(C(F)(F)F)cc1)[C@H](C)CN([C@@H](C)CO)S2(=O)=O was tested. Which cytotoxicity call did it give?
A: active

Q: For O=C1CN(S(=O)(=O)Cc2ccccc2)C[C@@H]2[C@@H](c3ccc(C#Cc4cccc(F)c4)cc3)[C@H](CO)N12, which cytotoxicity call is on record?
A: inactive

Q: For C[C@@H]1CN([C@@H](C)CO)C(=O)c2cc(NS(C)(=O)=O)ccc2O[C@@H]1CN(C)C(=O)Nc1ccc(C(F)(F)F)cc1, which cytotoxicity call is on record?
A: active

Q: For COc1ccc([Si](C)(C)[C@H]2[C@H](CC(=O)N(CCO)Cc3ccccc3)O[C@@]3(C(=O)N(Cc4ccc(N5C(=O)c6cccc7cccc5c67)cc4)c4ccccc43)[C@@H]2C)cc1, which cytotoxicity call is on record?
A: active

Q: For CCCN(C)C[C@@H]1OCCCC[C@@H](C)Oc2ccc(NS(C)(=O)=O)cc2C(=O)N([C@H](C)CO)C[C@H]1C, which cytotoxicity call is on record?
A: inactive

Q: For C[C@@H]1CN([C@@H](C)CO)C(=O)c2cccc(NC(=O)c3ccncc3)c2O[C@@H]1CN(C)S(=O)(=O)c1cn(C)cn1, which cytotoxicity call is on record?
A: inactive

Q: How did the cytotoxicity call turn out when Nc1nc(=O)c2nc(CNc3ccc(C(=O)NC(CCC(=O)O)C(=O)O)cc3)cnc2[nH]1 (centres undefined) was run?
A: inactive
